In the library only some 9.9% were active in any assay of this set; here they are far more common.
KB-V1 MDR tox: kills drug-selected multidrug resistant KB-V1 cells. KB-V1 MDR cells viability, CellTiter-Glo, 72 h. Potency, µM (top dose mostly 46.1 µM), actives largely listed as cytotoxic. 3.4% of 400,000 active. AID 1347076; note: potency is the fitted concentration of half-maximal effect; % is set by controls: 0 for no effect and ±100 for the full control effect; nearly all actives have a fitted effect of over 60% in size
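Potencies derive from concentration-effect curves fitted to normalized luminescence (CellTiter-Glo) of KB-V1 cells treated for 72 h at 37 degrees C in phenol-red-free DMEM containing 10% FBS.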
KB-3-1 tox: kills parental KB-3-1 adenocarcinoma cells | Potency, µM (doses to about 46.1 µM), usual class: cytotoxic | KB-3-1 viability, CellTiter-Glo ATP luminescence, 72 h | 1.4% of 400,000 active; note: potency is the fitted concentration of half-maximal effect; % is set by controls: 0 for no effect and ±100 for the full control effect; nearly all actives have a fitted effect of over 60% in size
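Parental KB-3-1 adenocarcinoma cells in phenol-red-free DMEM with 10% FBS were pin-treated with compounds at several concentrations, incubated 72 h at 37 °C, and viability read by CellTiter-Glo luminescence; concentration-effect curves were fitted after normalization.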
SW480 rereplic: induces DNA re-replication in SW480 colon adenocarcinoma cells. SW480 DNA re-replication, Hoechst DNA content imaging, 48 h. Potency, µM (titrated, usually from 46.1 µM), inactives show at the top dose re-replication activation, hits mostly activators. 1.8% of 340,000 active; note: potency is the fitted concentration of half-maximal effect; % of control where 0% means no effect; nearly all actives have a fitted effect of over 55% in size
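250 cells/well; 23 nL cpd via pin tool; 48 hr, 37 C, 5% CO2; Hoechst 40 min; imager read of total nuclear intensity, ex 405/em 500-530 nm.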
IL1B secr inh: blocks inflammasome-driven IL-1 beta release; THP-1 LPS/ATP IL-1B secretion, AlphaLISA, 16 h; stronger effect = lower value; activity change, % at 57.5 µM; 4.7% of 360,000 active; AID 743279; in the data active = activity change below about -50%; inconclusive = mostly about -30% to -49%; note: % is set by controls: 0 for no effect and ±100 for the full control effect
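THP-1 cells pretreated 1 hr with compounds (up to 57.5 uM final), then stimulated with LPS (250 ng/mL final) plus ATP (1.25 mM final); secreted IL-1B measured by AlphaLISA after 16 hr, decreased signal indicating inhibition.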
MCF10A rereplic: induces DNA re-replication in MCF 10a normal breast cells; AID 624296; MCF 10A DNA re-replication, Hoechst nuclear intensity, 48 h; 2.9% of 350,000 active; Potency, µM (titrated, usually from 46.1 µM), for inactives: at the top dose activity, positive = re-replication, usual class: activators; note: potency is the fitted concentration of half-maximal effect; % of control where 0% means no effect; nearly all actives have a fitted effect of over 50% in size
Numbers without * were called inactive; i = inactive; ? = inconclusive; · = no result given; [ ] = another dose, or the depositor's remark. Unless noted, calls come from the whole dose curve; as a rule, active = well fitted curve in the direction sought with a large enough effect; inconclusive = small, poorly fitted or top-dose-only effect, or another doubt; inactive = no such curve, though single readings can be large; an effect the other way counts as inactive or inconclusive.

SMILES | KB-V1 MDR tox | KB-3-1 tox | SW480 rereplic | IL1B secr inh | MCF10A rereplic
COC(C(=O)C(O)C(C)O)C1Cc2cc3cc(OC4CC(OC5CC(O)C(O)C(C)O5)C(O)C(C)O4)c(C)c(O)c3c(O)c2C(=O)C1OC1CC(OC2CC(OC3CC(C)(O)C(O)C(C)O3)C(O)C(C)O2)C(O)C(C)O1 (stereo not given) | i | 0.0052µM* | -23.2% | · | ?
COC(=O)c1ccsc1NC(=O)CN1CCN(Cc2ccc3c(c2)OCO3)CC1 | 16.4µM* | i | 0.1% | -4.0 | 24.1%
CC(C)COC(=O)NCCOC(=O)Nc1cccc(Cl)c1 | i | i | -4.5%[9.22 µM] | 11.6 | ?
Cc1cncn1CCc1nc2c3ccccc3nc(SCC(=O)Nc3ccc(F)cc3)n2n1 | i | i | · | · | ·
C=CCn1c(O)c(C2=c3ccccc3=NC2=O)sc1=Nc1ccc(O)cc1 | ? | ? | -9.8% | -50.5* | ?
Cc1cc(Br)ccc1NC(=O)CN(C)C(=O)CSCc1ccccc1 | ? | i | -1.0% | -52.1* | 6.0%
COCCNC(=O)C1(C)CCCN(C(=O)c2ccc3c(c2)CCO3)C1 (stereo not given) | i | i | · | -11.8 | ·
COC(=O)c1c(N)[nH]c(C(=O)c2ccccc2)c1-c1ccccc1Br | ? | i | · | 29.6 | ·
CC(=O)N1CCc2cc(S(=O)(=O)CCC(=O)N3CCN(c4cc(C)ccc4C)CC3)ccc21 | i | i | 4.0% | -13.7 | 5.5%
Cc1cc(C(=O)COC(=O)Cc2n[nH]c(=O)c3ccccc23)c(C)n1-c1cccc(C(F)(F)F)c1 | 20.6µM* | ? | -1.5% | -12.0 | 17.3%
COc1ccc2nc(SCC(=O)NC3CCCCC3)[nH]c2c1 | i | i | -5.4% | 24.6 | -15.6%
CCCC(=O)N1N=C(c2ccccc2)CC1c1cn(C)c2ccccc12 (stereo not given) | ? | i | ? | -56.0* | 23.1µM*
C[C@H](CO)N1C[C@H](C)[C@@H](CN(C)CC2CCCCC2)Oc2c(NC(=O)Cc3ccccc3)cccc2C1=O | ? | ? | ? | -70.0* | ?
Cc1cccc(N2CC(C(=O)Nc3ccc(S(=O)(=O)N4CCCCC4)cc3)CC2=O)c1C (stereo not given) | i | i | 7.6% | ? | 13µM*
Cn1c(=O)n(CCOc2ccccc2Cl)c2ccccc21 | i | i | 0.5% | 0.0 | 12.1%
Cc1ccc(C)c(NC(=O)C[n+]2ccccc2)c1 | i | i | ? | -6.5 | 0.8%
O=C(NC1CCSC1=O)C1CCCCC1 (stereo not given) | i | i | 1.5%[1.84 µM] | 11.1 | ?
CCN(Cc1ccccc1)C(=O)CCS(=O)(=O)c1cc(Br)cc2c1N(C(=O)C1CC1)CC2 | i | i | · | · | ·
CCOC(=O)c1[nH]c(C)c(C(=O)NCCc2ccc(OC)cc2)c1C | 14.6µM* | i | -0.7% | -9.9 | ?
Cc1cccc(NC(=S)NC(=O)/C=C/c2ccco2)c1 | 5.17µM* | 4.61µM* | 2.06µM* | 4.0 | ?
COc1ccc(NC(=O)C2Cc3c(-c4cccc(NC(C)=O)c4)ccnc3O2)cn1 (stereo not given) | i | 4.61µM* | · | 60.2 | ·
O=C1NC(c2ccc(Cl)c([N+](=O)[O-])c2)Nc2ccccc21 (stereo not given) | i | ? | 71.8% | -9.3 | 5.5%
COc1cc(/C=N/Nc2ccccc2[N+](=O)[O-])cc(OC)c1O | i | i | -3.8% | 1.0 | -0.9%
CCCc1[nH]n(-c2nc3ccccc3s2)c(=O)c1C=NCC(C)C | i | i | -11.5% | -58.0* | -3.4%
COc1cccc(CNC(=O)CCc2c(C)nn(-c3ccc(N4CCOCC4)nn3)c2C)c1 | i | i | · | · | ·
SMILES | KB-V1 MDR tox | KB-3-1 tox | SW480 rereplic | IL1B secr inh | MCF10A rereplic
CN1CCOCCOc2ccccc2OCCOCC1 | i | i | -19.1% | 20.4 | 1.8%
CCOC(=O)c1c(-c2ccc(-c3ccccc3)cc2)csc1NC(=O)CNCCN(C)C | ? | ? | ? | -103.9* | 17.4%
CCN1C(=O)[C@H]2[C@@H](c3ccc(OC)cc3)N3C(=O)CN(CCOC)C(=O)[C@@]3(Cc3ccccc3)[C@H]2C1=O | i | i | -4.3% | 41.1 | 15.1%
CC(=O)N1N=C(c2ccccc2)CC1c1cccs1 (stereo not given) | i | i | 8.2% | 35.7 | 4.8%
CCOC(=O)c1c(N)n(-c2cc(C)cc(C)c2)c2nc3ccccc3nc12 | ? | i | · | · | ·
Cc1nc(-c2ccc(C(=O)Nc3cccc(F)c3)cc2)cs1 | i | i | 7.4% | -23.5 | 15.2%
Cc1ccc(-c2cc(-c3ccc(F)cc3)nc(N)c2C#N)o1 | i | i | 11.6µM* | -14.2 | 3.66µM*
Cc1csc(=O)n1CCC(=O)OCC(=O)NNC(=O)c1ccccc1 | i | i | -10.1% | 5.6 | 0.0%
CC1=C(C(=O)OCC2CCCO2)C(c2ccc(Cl)c(Cl)c2)NC(=O)N1 (stereo not given) | i | i | ? | -50.1* | 4.7%
CC(C)n1c(-c2ccc(N(C)C)cc2)nc2ccccc21 | ? | i | -4.6% | -13.1 | 5.3%
CC(=O)c1c(C)[nH]c(C(=O)COc2cc(C)cc(C)c2)c1C | 2.59µM* | i | 1.1% | -10.1 | 20.8%
OCCCCNCc1ccc(OCc2ccc(Cl)cc2Cl)cc1 | i | i | 3.0% | -100.6* | 10.4%
Cc1ccc(NC(=O)COC(=O)c2ccc(-n3cccn3)cc2)cc1C | ? | i | -3.0% | -11.1 | 7.3%
Cc1cccc(NC(=O)c2cc(-c3cccnc3)nc3c(C)cccc23)n1 | ? | i | 2.2% | i | 16.4µM*
CCOC(=O)c1nn(-c2ccc(F)cc2)cc1O | i | i | 3.4% | -7.3 | -7.2%
O=C(NCc1ccccc1C(F)(F)F)c1cccc2c1C(=O)c1ccc(N3CCCCC3)cc1S2(=O)=O | i | i | -9.7% | 24.2 | 1.6%
Cc1cccc(CN2CCC(C(=O)Nc3ccc(-n4nc(C)cc4C)cc3)CC2)n1 | · | · | -2.8% | 3.6 | -12.8%
CC(=O)N/N=C/c1ccc([N+](=O)[O-])o1 | · | · | 9.9% | · | ?
CN1CCN(c2nc(-c3cccnc3)nc3scc(-c4ccccc4)c23)CC1 | i | i | ? | -51.9* | 18.4µM*
Cc1cc(Cl)cc(C)c1OCCNCc1ccccc1 | i | i | -0.4% | -96.0* | ?
CC1CCCCN1CCNC(=O)c1cc2c(=O)n(C)c3ccccc3c2n1C (stereo not given) | i | i | -1.3% | -55.0* | ?
O=C(CSc1nnnn1-c1ccccc1F)NNC(=O)c1ccco1 | i | i | -31.3% | 3.2 | ?
CCc1ccc(N2CC(O)(c3cccs3)[N+]3=C2SCCC3)cc1 (stereo not given) | ? | i | 36.3% | -152.9* | ?
c1ccc(CNc2nnnn2-c2ccccc2)cc1 | 20.6µM* | ? | -2.7% | 25.0 | 13.6%
CCCN1CCN(CC2=C(C(=O)OCC)C(c3cccc(OC)c3OC)NC(=O)N2)CC1 (stereo not given) | i | i | · | · | ·

Source: PubChem (National Center for Advancing Translational Sciences (NCATS))
